Results on 14 molecules are retold here after ChEMBL document CHEMBL2218924, “A broad activity screen in support of a chemogenomic map for kinase signalling research and drug discovery” (Biochem J, 2013).

The term residual activity denotes the signal under treatment as a percentage of the control signal.

The structures appear in SMILES notation.

The target in assay [1] is Focal adhesion kinase 1 (Homo sapiens) (UniProt Q05397). Particulars: at 10 µM.
The target in assay [2] is Fibroblast growth factor receptor 1 (Homo sapiens) (UniProt P11362). Particulars: at 1 µM.
For assay [3] the target is unchanged. The conditions noted are these: at 10 µM.
In assay [4] the target is Fibroblast growth factor receptor 2 (Homo sapiens) (UniProt P21802). Particulars: at 1 µM.
Assay [5] has the same target. The conditions noted are these: at 10 µM.
The target of assay [6] is Fibroblast growth factor receptor 3 (Homo sapiens) (UniProt P22607). The conditions noted are these: at 1 µM.
The target is the same in assay [7]. Particulars: at 10 µM.
In assay [8] the target is Fibroblast growth factor receptor 4 (Homo sapiens) (UniProt P22455). The conditions noted are these: at 1 µM.
The target is the same in assay [9]. The conditions noted are these: at 10 µM.
Assay [10] has as its target Tyrosine-protein kinase Fer (Homo sapiens) (UniProt P16591). Particulars: at 1 µM.
The target is the same in assay [11]. The conditions noted are these: at 10 µM.
The target of assay [12] is Tyrosine-protein kinase Fes/Fps (Homo sapiens) (UniProt P07332). Particulars: at 1 µM.
Assay [13] shares this target. Particulars: at 10 µM.
Assay [14] addresses Tyrosine-protein kinase Fgr (Homo sapiens) (UniProt P09769). The conditions noted are these: at 1 µM.
For assay [15] the target is unchanged. The conditions noted are these: at 10 µM.
Assay [16] deals with Vascular endothelial growth factor receptor 1 (Homo sapiens) (UniProt P17948). Particulars: at 1 µM.
The target is the same in assay [17]. Particulars: at 10 µM.
Assay [18] deals with Receptor-type tyrosine-protein kinase FLT3 (Homo sapiens) (UniProt P36888). Particulars: at 1 µM.
For assay [19] the target is unchanged. Particulars: at 10 µM.
Assay [20] deals with Vascular endothelial growth factor receptor 3 (Homo sapiens) (UniProt P35916). The conditions noted are these: at 1 µM.

Vascular endothelial growth factor receptor 1 (Homo sapiens), sequence (P17948 whole entry): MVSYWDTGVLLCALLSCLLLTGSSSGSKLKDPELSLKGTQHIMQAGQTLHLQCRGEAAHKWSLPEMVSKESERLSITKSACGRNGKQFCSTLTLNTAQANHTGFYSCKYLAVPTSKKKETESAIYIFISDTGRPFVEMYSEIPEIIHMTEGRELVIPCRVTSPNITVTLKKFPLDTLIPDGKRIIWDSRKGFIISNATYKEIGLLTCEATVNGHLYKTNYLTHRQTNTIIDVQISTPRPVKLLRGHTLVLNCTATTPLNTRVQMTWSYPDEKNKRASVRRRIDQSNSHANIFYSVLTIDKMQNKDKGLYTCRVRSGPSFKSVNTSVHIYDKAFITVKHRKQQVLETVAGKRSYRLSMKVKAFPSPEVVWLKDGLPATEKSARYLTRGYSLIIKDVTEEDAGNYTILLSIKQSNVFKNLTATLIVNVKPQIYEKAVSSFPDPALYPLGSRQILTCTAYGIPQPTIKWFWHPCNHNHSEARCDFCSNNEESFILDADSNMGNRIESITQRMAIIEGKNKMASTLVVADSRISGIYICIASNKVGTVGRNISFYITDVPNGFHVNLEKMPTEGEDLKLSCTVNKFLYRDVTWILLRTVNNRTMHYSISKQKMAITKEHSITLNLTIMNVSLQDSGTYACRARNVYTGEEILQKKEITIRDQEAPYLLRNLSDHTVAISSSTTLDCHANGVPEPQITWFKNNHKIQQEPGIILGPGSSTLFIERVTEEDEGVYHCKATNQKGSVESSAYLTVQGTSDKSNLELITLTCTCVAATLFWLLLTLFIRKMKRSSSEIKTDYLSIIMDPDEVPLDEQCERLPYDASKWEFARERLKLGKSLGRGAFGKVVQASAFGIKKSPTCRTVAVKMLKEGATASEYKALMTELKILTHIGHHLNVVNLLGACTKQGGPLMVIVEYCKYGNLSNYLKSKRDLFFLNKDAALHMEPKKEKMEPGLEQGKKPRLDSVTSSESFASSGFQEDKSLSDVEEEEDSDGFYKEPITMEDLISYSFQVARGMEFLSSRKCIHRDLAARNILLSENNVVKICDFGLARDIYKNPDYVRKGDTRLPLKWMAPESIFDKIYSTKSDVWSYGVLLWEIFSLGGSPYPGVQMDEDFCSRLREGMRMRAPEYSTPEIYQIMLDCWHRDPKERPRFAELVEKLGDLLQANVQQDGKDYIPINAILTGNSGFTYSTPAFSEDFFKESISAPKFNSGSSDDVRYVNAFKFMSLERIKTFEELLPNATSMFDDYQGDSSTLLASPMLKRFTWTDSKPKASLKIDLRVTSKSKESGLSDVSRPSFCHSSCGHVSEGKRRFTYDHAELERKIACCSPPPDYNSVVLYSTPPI
Tyrosine-protein kinase Fgr (Homo sapiens), sequence (P09769 2-529 limits assumed): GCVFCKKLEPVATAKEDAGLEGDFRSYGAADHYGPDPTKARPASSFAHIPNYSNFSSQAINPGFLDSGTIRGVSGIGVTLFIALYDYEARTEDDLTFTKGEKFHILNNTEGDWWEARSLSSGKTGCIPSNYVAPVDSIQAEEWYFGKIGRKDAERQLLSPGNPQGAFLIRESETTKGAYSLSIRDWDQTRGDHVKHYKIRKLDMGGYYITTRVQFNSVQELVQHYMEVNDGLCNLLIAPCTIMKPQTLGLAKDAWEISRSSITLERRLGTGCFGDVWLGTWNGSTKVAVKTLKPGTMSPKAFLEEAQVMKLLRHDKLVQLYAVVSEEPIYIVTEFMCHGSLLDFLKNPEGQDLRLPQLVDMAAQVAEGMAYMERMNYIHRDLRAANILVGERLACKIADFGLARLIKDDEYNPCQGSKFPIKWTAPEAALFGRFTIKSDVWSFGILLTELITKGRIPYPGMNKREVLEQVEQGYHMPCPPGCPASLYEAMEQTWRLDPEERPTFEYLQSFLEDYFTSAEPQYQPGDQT
Tyrosine-protein kinase Fes/Fps (Homo sapiens), sequence (P07332 whole entry): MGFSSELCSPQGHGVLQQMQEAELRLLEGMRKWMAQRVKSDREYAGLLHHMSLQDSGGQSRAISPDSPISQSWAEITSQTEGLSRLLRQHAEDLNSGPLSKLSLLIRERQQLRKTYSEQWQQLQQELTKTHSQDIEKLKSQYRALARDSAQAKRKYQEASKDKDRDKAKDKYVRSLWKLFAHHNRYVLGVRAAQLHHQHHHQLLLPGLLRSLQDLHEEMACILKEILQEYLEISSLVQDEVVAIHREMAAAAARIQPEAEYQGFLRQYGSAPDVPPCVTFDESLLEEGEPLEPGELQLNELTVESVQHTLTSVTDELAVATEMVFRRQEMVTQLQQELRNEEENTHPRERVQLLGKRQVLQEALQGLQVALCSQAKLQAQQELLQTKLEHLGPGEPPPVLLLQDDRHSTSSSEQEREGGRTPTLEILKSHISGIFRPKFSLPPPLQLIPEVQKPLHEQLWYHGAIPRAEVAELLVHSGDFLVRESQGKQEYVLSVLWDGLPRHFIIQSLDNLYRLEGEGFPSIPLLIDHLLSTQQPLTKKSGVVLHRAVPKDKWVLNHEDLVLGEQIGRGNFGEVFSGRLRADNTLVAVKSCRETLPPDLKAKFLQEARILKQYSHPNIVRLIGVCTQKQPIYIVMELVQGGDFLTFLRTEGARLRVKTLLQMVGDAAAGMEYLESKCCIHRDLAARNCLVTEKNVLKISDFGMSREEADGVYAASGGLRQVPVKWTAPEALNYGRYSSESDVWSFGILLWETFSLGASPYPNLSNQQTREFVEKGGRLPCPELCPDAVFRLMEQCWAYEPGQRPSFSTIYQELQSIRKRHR
Fibroblast growth factor receptor 3 (Homo sapiens), sequence (P22607 23-806 limits assumed): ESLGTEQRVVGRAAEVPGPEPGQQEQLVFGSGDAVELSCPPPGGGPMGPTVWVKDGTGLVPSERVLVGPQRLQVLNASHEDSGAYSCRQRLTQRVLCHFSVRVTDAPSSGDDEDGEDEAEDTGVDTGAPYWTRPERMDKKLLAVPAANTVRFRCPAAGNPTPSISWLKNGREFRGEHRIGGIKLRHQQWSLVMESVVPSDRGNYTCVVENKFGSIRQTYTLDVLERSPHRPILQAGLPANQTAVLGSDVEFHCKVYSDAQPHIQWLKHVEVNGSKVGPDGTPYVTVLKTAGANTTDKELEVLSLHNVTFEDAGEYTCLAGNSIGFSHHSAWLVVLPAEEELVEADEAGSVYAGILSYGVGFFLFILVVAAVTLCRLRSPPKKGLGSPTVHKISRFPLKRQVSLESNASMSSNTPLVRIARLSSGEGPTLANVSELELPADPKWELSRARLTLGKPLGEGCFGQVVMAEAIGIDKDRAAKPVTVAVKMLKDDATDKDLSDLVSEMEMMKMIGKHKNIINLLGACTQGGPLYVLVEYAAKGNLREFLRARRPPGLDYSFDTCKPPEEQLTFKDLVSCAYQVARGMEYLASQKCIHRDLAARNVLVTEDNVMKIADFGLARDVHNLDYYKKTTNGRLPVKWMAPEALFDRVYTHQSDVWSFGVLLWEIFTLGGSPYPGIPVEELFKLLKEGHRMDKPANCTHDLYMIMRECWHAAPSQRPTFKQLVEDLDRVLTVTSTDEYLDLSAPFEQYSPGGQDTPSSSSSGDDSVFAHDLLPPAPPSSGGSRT
Fibroblast growth factor receptor 4 (Homo sapiens), sequence (P22455 22-802 limits assumed): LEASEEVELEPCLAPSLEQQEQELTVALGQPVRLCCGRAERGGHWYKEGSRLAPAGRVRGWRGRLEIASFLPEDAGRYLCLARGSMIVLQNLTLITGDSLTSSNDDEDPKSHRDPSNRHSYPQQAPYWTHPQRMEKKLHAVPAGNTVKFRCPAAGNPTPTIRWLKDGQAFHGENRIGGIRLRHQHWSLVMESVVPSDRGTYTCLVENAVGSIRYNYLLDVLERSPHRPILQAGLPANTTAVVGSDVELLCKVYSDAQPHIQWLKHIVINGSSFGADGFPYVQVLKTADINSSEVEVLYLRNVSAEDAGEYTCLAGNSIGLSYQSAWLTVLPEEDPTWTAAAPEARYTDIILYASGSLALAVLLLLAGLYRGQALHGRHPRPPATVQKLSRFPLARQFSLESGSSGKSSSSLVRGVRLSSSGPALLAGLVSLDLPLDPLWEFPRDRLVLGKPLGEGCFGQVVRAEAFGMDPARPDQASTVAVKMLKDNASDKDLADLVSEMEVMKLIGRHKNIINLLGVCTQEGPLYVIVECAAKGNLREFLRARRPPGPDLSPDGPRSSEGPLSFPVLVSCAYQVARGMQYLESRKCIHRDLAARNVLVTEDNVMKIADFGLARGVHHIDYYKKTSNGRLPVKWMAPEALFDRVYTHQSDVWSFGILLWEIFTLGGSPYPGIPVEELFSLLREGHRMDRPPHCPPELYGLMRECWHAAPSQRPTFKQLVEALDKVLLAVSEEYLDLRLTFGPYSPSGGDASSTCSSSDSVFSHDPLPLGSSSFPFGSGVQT
Fibroblast growth factor receptor 1 (Homo sapiens), sequence (P11362 22-822 limits assumed): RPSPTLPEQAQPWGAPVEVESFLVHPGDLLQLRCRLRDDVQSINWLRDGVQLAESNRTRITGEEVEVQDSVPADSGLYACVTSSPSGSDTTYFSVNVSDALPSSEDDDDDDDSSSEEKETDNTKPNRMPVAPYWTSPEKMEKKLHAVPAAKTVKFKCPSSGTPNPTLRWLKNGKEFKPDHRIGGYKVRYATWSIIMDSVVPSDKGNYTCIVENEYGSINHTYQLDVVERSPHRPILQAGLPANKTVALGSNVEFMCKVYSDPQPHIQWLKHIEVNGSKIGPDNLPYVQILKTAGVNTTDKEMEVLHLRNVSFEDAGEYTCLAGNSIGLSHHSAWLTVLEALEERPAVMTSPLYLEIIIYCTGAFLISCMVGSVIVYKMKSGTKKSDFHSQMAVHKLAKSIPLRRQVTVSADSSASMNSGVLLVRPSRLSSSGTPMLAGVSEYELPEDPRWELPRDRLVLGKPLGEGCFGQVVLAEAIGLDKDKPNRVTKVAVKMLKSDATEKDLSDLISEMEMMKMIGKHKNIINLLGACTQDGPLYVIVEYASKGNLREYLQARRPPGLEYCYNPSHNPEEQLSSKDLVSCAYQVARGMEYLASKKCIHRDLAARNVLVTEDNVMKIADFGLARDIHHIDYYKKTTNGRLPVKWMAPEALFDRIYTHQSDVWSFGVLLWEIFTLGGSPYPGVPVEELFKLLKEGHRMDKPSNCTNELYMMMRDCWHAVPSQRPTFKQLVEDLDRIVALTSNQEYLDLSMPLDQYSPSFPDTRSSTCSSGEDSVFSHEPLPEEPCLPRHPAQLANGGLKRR

In the case of `Cn1cc(/C=C2\C(=O)Nc3ccc(S(N)(=O)=O)cc32)c2ccccc21`, the residual activity in assay [1] was 42%; in assay [2] it was 19%; in [3] it was 5%; in [4] it was 10%; in assay [5] it was 3%; in [6], 17%. In addition, the residual activity in [7] stood at 14%; in assay [8] it was 118%; in assay [9] it was 69%; in assay [10] it was 35%; in [11], 9%; in [12] it was 40%. Moreover, the residual activity in assay [13] came out at 15%; in [14], 9%; in [15] it was 10%; in assay [16], 22%; in assay [17], 9%; in assay [18] it was 1%. Moreover, the figures for the residual activity in assay [19] and in assay [20] were -1% and 11%, respectively.

As for `O=C(Nc1cccc(Nc2nccc(Nc3cccc(C(F)(F)F)c3)n2)c1)C1CC1`, the residual activity in assay [1] is 10%; in [2] it was 69%; in assay [3] it was 8%; in assay [4], 99%; in assay [5], 37%; in [6] it was 83%. Further, the residual activity in assay [7] was found to be 91%; in [8] it was 108%; in assay [9] it was 63%; in assay [10], 124%; in assay [11], 59%; in assay [12], 84%. Besides, the residual activity in [13] was found to be 68%; in [14], 59%; in assay [15], 67%; in assay [16], 59%; in [17], 6%; in assay [18], 45%. The residual activity worked out at 3% in [19] and 55% in assay [20].

Regarding `CN(C)c1ccc(/C=C2\C(=O)Nc3ccccc32)cc1`, the residual activity was 62% in assay [1]; 61% in [2]; 10% in assay [3]; 94% in [4]; 38% in [5]; 89% in assay [6]. In addition, the residual activity is 64% in assay [7]; 122% in [8]; 110% in assay [9]; 109% in assay [10]; 82% in assay [11]; 113% in assay [12]. The residual activity in assay [13] amounted to 79%; in assay [14] it was 90%; in assay [15] it was 44%; in assay [16], 14%; in assay [17], 2%; in assay [18] it was 4%. In addition, the residual activity in assay [19] was determined as 1%; in assay [20] it was 3%.

Consider `Cc1cc(Nc2nc(-c3ccccc3)nc3ccccc23)n[nH]1`, for which the residual activity in [1] was found to be 7%; in assay [2] it was 4%; in assay [3] it was 2%; in assay [4] it was 24%; in [5], 2%; in assay [6], 34%. Moreover, the residual activity in assay [7] amounted to 4%; in assay [8], 106%; in assay [9] it was 72%; in [10] it was 43%; in assay [11], 6%; in assay [12], 58%. Besides, the residual activity in [13] was determined as 21%; in assay [14], 18%; in [15], 2%; in assay [16], 0%; in assay [17] it was 1%; in assay [18], 2%. Moreover, the values for the residual activity in assay [19] and in assay [20] were 1% and 0%, respectively.

Turning to `CCN(CC)CCCCN1c2ccccc2Oc2ccc(Cl)cc21`, the residual activity was 108% in [1]; 113% in assay [2]; 82% in assay [3]; 108% in assay [4]; 112% in assay [5]; 110% in [6]. Moreover, the residual activity in assay [7] was found to be 99%; in [8] it was 129%; in [9], 90%; in assay [10], 117%; in [11], 102%; in assay [12], 129%. The residual activity in assay [13] was 88%; in assay [14] it was 111%; in assay [15], 95%; in assay [16] it was 115%; in [17] it was 112%; in [18], 98%. Moreover, the residual activity in assay [19] is 74%; in assay [20] it was 96%.

In the case of `Oc1n[nH]c2nnc(-c3c(-c4ccccc4)nn4ccccc34)cc12`, the residual activity in assay [1] came out at 91%; in [2] it was 108%; in [3], 92%; in assay [4], 95%; in assay [5] it was 91%; in assay [6], 97%. For the same molecule, the residual activity is 102% in [7]; 115% in assay [8]; 90% in assay [9]; 96% in assay [10]; 91% in assay [11]; 92% in assay [12]. In addition, the residual activity in assay [13] worked out at 108%; in [14], 89%; in [15], 95%; in [16], 86%; in [17], 80%; in [18], 76%. Further, the residual activity in [19] was 63%; in assay [20] it was 89%.

`COc1ccc(S(=O)(=O)N(CCO)c2ccccc2CN(C)C/C=C/c2ccc(Cl)cc2)cc1`: the residual activity in assay [1] came to 70%; in assay [2], 108%; in assay [3] it was 64%; in assay [4], 110%; in assay [5], 81%; in [6], 125%. Moreover, the residual activity worked out at 89% in assay [7]; 129% in assay [8]; 92% in [9]; 94% in assay [10]; 91% in assay [11]; 96% in assay [12]. Moreover, the residual activity in [13] stood at 89%; in assay [14], 95%; in assay [15] it was 80%; in assay [16] it was 100%; in [17], 92%; in [18] it was 104%. In addition, the residual activity in [19] is 62%; in [20], 90%.

Consider `NC(=O)c1ccc2[nH]c(-c3ccc(Oc4ccc(Cl)cc4)cc3)nc2c1`, for which the residual activity in assay [1] is 65%; in [2], 118%; in [3] it was 101%; in assay [4], 108%; in assay [5], 103%; in [6], 129%. Besides, the residual activity in assay [7] came to 132%; in assay [8] it was 123%; in assay [9] it was 126%; in assay [10] it was 95%; in assay [11], 89%; in assay [12] it was 97%. For the same molecule, the residual activity was determined as 87% in assay [13]; 99% in assay [14]; 90% in assay [15]; 82% in [16]; 39% in [17]; 65% in assay [18]. For the same molecule, the residual activity in assay [19] came out at 27%; in [20], 69%.

For the molecule `O=c1c2ccccc2[nH]c(=S)n1CCN1CCC(=C(c2ccc(F)cc2)c2ccc(F)cc2)CC1`, the residual activity in [1] is 81%; in [2], 83%; in assay [3], 49%; in assay [4] it was 119%; in [5] it was 62%; in assay [6], 123%. In addition, the residual activity in assay [7] turned out to be 78%; in assay [9] it was 81%; in assay [10], 109%; in assay [11], 89%; in [12], 117%; in [13], 93%. In addition, the residual activity in assay [14] amounted to 110%; in [15], 91%; in assay [16], 97%; in assay [17] it was 98%; in [18], 81%; in assay [19] it was 57%. Besides, the residual activity in [20] turned out to be 89%.

As for `COc1cc2ncnc(Nc3ccc(NC(=O)c4ccccc4)cc3)c2cc1OC`, the residual activity was 75% in [1]; 92% in assay [5]; 82% in assay [9]; 111% in [10]; 94% in assay [11]; 90% in assay [13]. For the same molecule, the residual activity in assay [14] was 71%; in assay [15], 25%; in [16] it was 101%; in assay [17] it was 72%; in assay [18], 97%; in assay [19] it was 92%. Besides, in assay [20], the residual activity came out at 76%.

Consider `O=C1Nc2ccc(Br)cc2/C1=C\c1cc2c([nH]1)CCCC2`, for which the residual activity came to 58% in [1]; 81% in assay [2]; 81% in assay [3]; 63% in [4]; 53% in assay [5]; 119% in [10]. Moreover, the residual activity in assay [12] stood at 107%; in [13], 78%; in [15], 72%; in [16] it was 17%; in [17], 20%; in [18], 3%. In addition, the residual activity in assay [19] and in assay [20] was 1% each time.

Turning to `Cc1ccc(S(=O)(=O)/C=C/C#N)cc1`, the residual activity stood at 102% in [1]; 91% in assay [2]; 82% in [3]; 108% in assay [4]; 89% in assay [5]; 118% in assay [6]. The residual activity came to 118% in assay [7]; 115% in assay [8]; 106% in assay [9]; 101% in assay [10]; 99% in assay [11]; 97% in assay [12]. For the same molecule, the residual activity is 108% in assay [13]; 108% in assay [14]; 105% in assay [15]; 96% in [16]; 100% in assay [17]; 89% in assay [19]. Also, the residual activity in [20] came to 98%.

For `N#Cc1cnc2cnc(NCc3cccnc3)cc2c1Nc1ccc(F)c(Cl)c1`, the residual activity was determined as 21% in assay [2]; 12% in assay [3]; 48% in assay [4]; 30% in assay [5]; 38% in assay [6]; 18% in [7]. The residual activity in [9] was found to be 92%; in [10] it was 83%; in assay [11] it was 95%; in [12], 19%; in assay [13], 12%; in [14], 11%. Moreover, the residual activity in [15] was determined as 4%; in assay [16], 14%; in [17], 7%; in assay [18] it was 2%; in assay [19], 0%; in [20], 8%.

`N#C/C(=C(\N)Sc1ccc(N)cc1)c1ccccc1C(F)(F)F`: the residual activity was found to be 95% in assay [1]; 112% in assay [2]; 83% in assay [3]; 100% in assay [4]; 102% in [6]; 93% in [7]. Also, the residual activity stood at 86% in assay [8]; 90% in assay [9]; 88% in assay [10]; 79% in assay [11]; 93% in assay [12]; 100% in assay [13]. Moreover, the residual activity in assay [14] is 88%; in assay [15] it was 73%; in assay [16], 83%; in assay [17] it was 38%; in assay [18] it was 62%; in assay [19], 59%. The residual activity in assay [20] was determined as 65%.
